Test results as given in PMC5540273 (PLoS ONE, 2017).

Experiments:
Settings in all cases: concentration: 1 μM,replicates: in singlicate; n = 1
[1] = test system: PLK2
[2] = test system: PLK3
[3] = test system: PLK4
[4] = test system: PRKCD
[5] = test system: PRKCE
[6] = test system: PRKCH
[7] = test system: PRKCI
[8] = test system: PRKD1
[9] = test system: PRKD2
[10] = test system: PRKCQ
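Further: KINOMEscan kinase panel screen.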

| Structure (SMILES) | %Inh [1] [%] | %Inh [2] [%] | %Inh [3] [%] | %Inh [4] [%] | %Inh [5] [%] | %Inh [6] [%] | %Inh [7] [%] | %Inh [8] [%] | %Inh [9] [%] | %Inh [10] [%] |
| --- | --- | --- | --- | --- | --- | --- | --- | --- | --- | --- |
| C=CC(=O)Nc1cc2c(Nc3ccc(F)c(Cl)c3)ncnc2cc1OCCCN1CCOCC1 [GW781483] | 0 | 0 | 26 | 0 | 30 | 0 | 0 | 0 | 0 | – |
| O=C(NCCCN1CCOC1=O)c1cnc(NCc2cc(Cl)ccc2Cl)nc1NC1CCCC1 | 0 | 4 | 17 | 3 | 14 | 8 | 23 | 23 | 0 | 0 |
| Cc1ccc2c(-c3ccncc3)c(-c3ccc(F)cc3)nn2c1.Cl [GW461484] | 0 | 0 | 0 | 8 | 8 | 0 | 28 | 34 | 55 | 21 |
| Nc1nc(Nc2ccccc2)cc(-c2ccc3c(N)n[nH]c3c2)n1 [GSK2225749] | 0 | 0 | 6 | 8 | 0 | 0 | 20 | 0 | 0 | 0 |
| CN(C)CCOc1ccc(-c2cc(-c3c[nH]nc3-c3ccccn3)ccn2)cc1 [GW835314] | 21 | 0 | 2 | 23 | 11 | 8 | 14 | 89 | 96.1 | 100 |
| CC(C)N1C(=O)Cc2cc(Nc3ncc(C(F)(F)F)c(NCc4cccc(S(C)(=O)=O)c4)n3)ccc21 | 61 | 64 | 67 | 0 | 0 | 0 | 0 | 0 | 16 | 9 |
| Cc1occc1-c1nc(N)c(OC[C@@H](N)Cc2c[nH]c3ccccc23)cc1-c1cc2c(C)n[nH]c2cn1 [GSK1660450] | 65 | 52 | 0 | 100 | 99.6 | 95.7 | 34 | 93.3 | 97.4 | 100 |
| C[C@@H]1CCN(C(=O)CC#N)C[C@@H]1N(C)c1ncnc2[nH]ccc12 | 0 | 0 | 0 | 18 | 45 | 12 | 5 | 0 | 0 | 0 |
| Cc1cc2cn[nH]c2cc1-c1cccc2c(N)c(C(N)=O)nnc12 | 5 | 0 | 51 | 5 | 4 | 7 | 23 | 86 | 89 | 21 |
| C[C@@H](Oc1cc(-c2cnn(C3CCNCC3)c2)cnc1N)c1c(Cl)ccc(F)c1Cl | 17 | 17 | 88 | 20 | 2 | 0 | 24 | 61 | 31 | 26 |
| CCN(CC)CCOc1ccc(Nc2ncc3cc(-c4c(Cl)cccc4Cl)c(=O)n(C)c3n2)cc1 [SB-601273] | 27 | 52 | 30 | 0 | 22 | 0 | 26 | 93.3 | 93.6 | 27 |
| Cc1n[nH]c2ccc(-c3cc(OC[C@@H](N)Cc4ccccc4)cnc3-c3ccoc3)cc12.O=C(O)C(F)(F)F.O=C(O)C(F)(F)F [GSK507358] | 0 | 0 | 0 | 99.8 | 95.5 | 95.9 | 33 | 91.4 | 99.2 | 95.4 |
| CC(C)Nc1cc(-c2ccc3c(N)n[nH]c3c2)nc(N)n1 [GSK2221681] | 0 | 0 | 0 | 0 | 0 | 0 | 11 | 0 | 0 | 12 |
| CNC(=O)c1ccccc1Sc1ccc2c(/C=C/c3ccccn3)n[nH]c2c1 | 40 | 34 | 97.7 | 4 | 58 | 0 | 9 | 0 | 8 | 3 |
| Cl.Cl.NC[C@H](CC1CCCCC1)NC(=O)c1cc(Br)c(-c2ccnc3[nH]ccc23)s1 [GSK1581427] | 0 | 0 | 15 | 99.5 | 96.6 | 97.7 | 0 | 64 | 67 | 90.2 |
| C[C@H]1Oc2cc(cnc2N)-c2c(nn(C)c2C#N)CN(C)C(=O)c2ccc(F)cc21 | 0 | 0 | 97.9 | 15 | 0 | 12 | 21 | 0 | 12 | 12 |
| Cl.Oc1cc(-c2nc(-c3ccccc3)[nH]c2-c2ccncc2)ccc1Cl [SB-386023] | 33 | 12 | 17 | 0 | 13 | 1 | 0 | 0 | 2 | 8 |
| O=C(NCCNc1ccnc(NCc2ccc(F)cc2)n1)c1cc2ccccc2s1 [GSK1379944] | 0 | 0 | 74 | 0 | 86 | 22 | 8 | 0 | 70 | 39 |
| CN(C)CC(O)COc1ccc(Nc2nccc(-c3cnn4nc(N5CCOCC5)ccc34)n2)cc1 (centres unmarked) [GW767488] | 28 | 35 | 63 | 14 | 0 | 0 | 36 | 93.7 | 98.2 | 21 |
| NC(=O)c1cc(-c2ccccc2)cc2c(C3CCNCC3)c[nH]c12 [GSK301362] | 34 | 0 | 0 | 40 | 46 | 71 | 35 | 37 | 2 | 64 |
| Cl.Cl.NC[C@H](Cc1ccc(C(F)(F)F)cc1)NC(=O)c1cc(Br)c(-c2ccnc3[nH]ccc23)s1 [GSK1487252] | 0 | 0 | 8 | 97.3 | 97.5 | 98 | 17 | 83 | 57 | 88 |
| CCn1c(-c2nonc2N)nc2c(C#CC(C)(C)O)nc(OCCN)cc21.Cl.Cl [GSK902056] | 0 | 0 | 3 | 81 | 97.9 | 96.5 | 20 | 14 | 14 | 89 |
| Cc1cc(C(=O)Nc2ccc(Oc3ccc4nc(NC(=O)C5CC5)cn4n3)cc2)nn1-c1ccccc1 | 0 | 0 | 0 | 9 | 0 | 0 | 44 | 0 | 0 | 0 |
| Cc1ccc(-n2nc(C(C)(C)C)cc2NC(=O)Nc2ccc(OCCN3CCOCC3)c3ccccc23)cc1 [GW839464] | 0 | 0 | 2 | 21 | 15 | 0 | 20 | 0 | 20 | 0 |
| CCN(CC)CCCCNc1ncc2cc(-c3c(Cl)cccc3Cl)c(NC(=O)NC(C)(C)C)nc2n1 | 5 | 7 | 13 | 22 | 74 | 0 | 19 | 28 | 5 | 0 |
| Cl.Cl.Nc1nc(-c2ccc3c(N)n[nH]c3c2)cc(N2CCCC(NC(=O)c3ccccc3)C2)n1 (centres unmarked) [GSK2286775] | 0 | 1 | 16 | 0 | 10 | 0 | 24 | 0 | 0 | 18 |
| COc1ccc(C[C@@H](CN)NC(=O)c2cc(Br)c(-c3ccnc4[nH]ccc34)s2)cc1.Cl.Cl [GSK1389063] | 27 | 27 | 34 | 99.8 | 98.2 | 99.4 | 56 | 83 | 85 | 92.4 |
